# Rows were chosen to be rich in hits. Some 0.93% of all compounds tested hit in one or more screens of this group.
# CIT2-GFP yeast: modulators of CIT2-GFP expression in yeast, primary screen, S. cerevisiae, GFP fusion, multiplex flow cytometry, MLPCN library; GFP response vs DMSO, % at 10 µM; AID 2029, 2009; S. cerevisiae CIT2-GFP strain, 3 h; 100 means same as DMSO wells; hit rate 0.065% among 320,000;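 active means GFP response relative to DMSO above a set limit, near the screen mean plus 3 SD, cut at about 150% in these data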;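 further: ratio of well median GFP fluorescence to mean of DMSO wells on the plate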
# RPL19A TOR yeast: RPL19A-GFP expression modulators in yeast, primary screen, cell-based, S. cerevisiae, multiplex flow cytometry, MLPCN. percent response vs DMSO, % at 10 µM. AID 2025, 2009. hit rate 0.3% among 330,000. S. cerevisiae RPL19A-GFP strain, 3 h; stronger effect = lower value;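 active means percent response vs DMSO below 50%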;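 further: median channel GFP fluorescence of the barcoded RPL19A-GFP strain; ratio of sample median GFP to plate DMSO average so 100% = DMSO; lower means less RPL19A-GFP as with rapamycin TOR inhibition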
# MEP2 TOR yeast: modulators of MEP2-GFP levels in yeast, primary screen, S. cerevisiae, multiplex flow cytometry, MLPCN library | S. cerevisiae MEP2-GFP strain, 3 h; 100% = DMSO control level | GFP response vs DMSO, % at 10 µM | hit rate 0.51% among 330,000;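 active means GFP response versus DMSO above a set limit, roughly screen mean plus 3 SD, cut at about 180% in these data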;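 further: median GFP fluorescence of the barcode-gated MEP2-GFP cells per well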
# AGP1 TOR yeast: modulators of AGP1-GFP expression in yeast TOR pathway, primary screen, cell-based, multiplex flow cytometry, S. cerevisiae, MLPCN library; AID 2066, 2009; GFP response vs DMSO, % at 10 µM; hit rate 0.02% among 320,000; 3 h; GFP as percent of DMSO wells;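 active means GFP response relative to DMSO above a set limit, near screen average plus 3 SD, cut at about 150% in these data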;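 further: median GFP channel fluorescence of the gated AGP1 strain per well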
# LAP4 TOR yeast: modulators of LAP4-GFP expression in yeast, primary screen, S. cerevisiae, multiplex flow cytometry, MLPCN library; 3 h; median GFP as percent of DMSO wells; GFP response vs DMSO, % at 10 µM; hit rate 0.34% among 320,000;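 active means GFP response vs DMSO above a set limit, about the screen mean plus 3 SD, cut at about 150% in these data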
# LAP4-GFP pick2: LAP4-GFP expression modulators in yeast, confirmation, cell-based, second cherry pick, flow cytometry; shares compounds with LAP4 TOR yeast; GFP response vs DMSO, % at 10 µM; hit rate 20% among 590; S. cerevisiae LAP4-GFP strain, 3 h;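 active means GFP signal as percent of the solvent control above about 150%, meaning raised reporter expression, limit read from the data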;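 further: ratio of well median GFP fluorescence to plate DMSO mean so 100% = DMSO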
# MEP2-GFP pick2: modulators of MEP2-GFP levels in yeast, confirmation, S. cerevisiae, flow cytometry GFP, second cherry picks. shares compounds with LAP4 TOR yeast. hit rate 10% among 590. S. cerevisiae MEP2-GFP strain, 3 h. GFP response vs DMSO, % at 10 µM;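 active means GFP signal above 150% of the solvent control wells, that is a rise of more than half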;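 further: median channel GFP fluorescence of all gated yeast cells per well; ratio of median GFP to plate DMSO average so 100% = DMSO level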
# RPL19A-GFP pick2: RPL19A-GFP modulators in TOR pathway yeast, confirmation, cell-based, S. cerevisiae, flow cytometry, second cherry pick. S. cerevisiae RPL19A-GFP strain, 3 h; stronger effect = lower value; 100% means same as DMSO wells. GFP response vs DMSO, % at 10 µM. hit rate 3% among 590. shares compounds with LAP4 TOR yeast;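 active means under 65% GFP response relative to DMSO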;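 further: median GFP channel fluorescence per well over the all cells gate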
# CIT2 GFP CP2: modulators of CIT2-GFP expression in yeast, confirmation, flow cytometry, second cherry pick, single plex. shares compounds with LAP4 TOR yeast. S. cerevisiae CIT2-GFP strain, 3 h; DMSO control wells read 100%. GFP response vs DMSO, % at 10 µM. hit rate 8% among 590. AID 2624, 2010;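 active means GFP response vs DMSO above about 150%, limit read from the data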;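 further: median green fluorescence per well over all gated yeast cells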
# AGP1-GFP pick2: AGP1-GFP expression modulators, hit retest, confirmation, cell-based, flow cytometry, S. cerevisiae, cherry pick set 2; shares compounds with LAP4 TOR yeast; AID 2643, 2010; S. cerevisiae AGP1-GFP strain, 3 h; 590 tested, under 10 active; percent response vs DMSO, % at 10 µM;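 active means over 150 percent of DMSO response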;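 further: median GFP channel fluorescence over all cells without mother daughter split; sample median GFP divided by mean DMSO control so 100% equals DMSO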
# Yeast autofluor: compound autofluorescence in yeast s288c, dose response, artefact control for yeast TOR pathway GFP screen, s288c strain; shares compounds with LAP4 TOR yeast; 610 tested, under 10 active; fluorescence change (kMESF span) at 33 µM; S. cerevisiae s288c, 520 nm autofluorescence, flow cytometry, 3 h; stronger effect = higher value; zero means same as solvent-only cells;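 active means fluorescence span over the dose series, or activity score, above about 33, limit read from the data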
# s288c autofl DR: autofluorescence of compounds in yeast s288c, dose response, artefact control for yeast TOR pathway GFP screen, primary hits, KU SAR, s288c parental | fluorescence change (span) at 33 µM | S. cerevisiae s288c parental, compound autofluorescence, flow cytometry, 3 h | shares compounds with LAP4 TOR yeast | AID 488829, 2010 | 110 tested, under 10 active;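 active means fluorescence change span, or the activity score built from it, above 25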
# TORC1 bypass gr: wild-type yeast growth inhibition sparing TORC1 bypass cells, mechanism study for yeast TOR pathway GFP screen, BY4741 wild type, TORC1 bypass strain. shares compounds with LAP4 TOR yeast. AID 504456, 2011. S. cerevisiae BY4741 spot growth rating, 48-72 h; stronger effect = lower value. growth rating (0-3) at 30 µM. 120 tested, under 10 active;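 active means growth rating at most 1 for wild type yeast while the TORC1 bypass strain still grows fully, rated 3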
# * marks the source's active call; other numbers are inactive results; . = not tested or not shown.
SMILES,CIT2-GFP yeast,RPL19A TOR yeast,MEP2 TOR yeast,AGP1 TOR yeast,LAP4 TOR yeast,LAP4-GFP pick2,MEP2-GFP pick2,RPL19A-GFP pick2,CIT2 GFP CP2,AGP1-GFP pick2,Yeast autofluor,others
COC(=O)c1cc(-c2c(-c3ccc4c(c3)OCO4)noc2-c2ccsc2)cc([N+](=O)[O-])c1,98,102,86,89,102,.,.,.,.,.,.,
O=C(O)c1cccc(-n2cccc2/C=C\[N+](=O)[O-])c1,110,96,98,102,103,.,.,.,.,.,.,
CC(Cc1ccco1)NC(=O)c1cccc(S(=O)(=O)N(C)C)c1 (configuration not stated),111,108,107,100,95,.,.,.,.,.,.,
Cc1ccc(O)c(N=Nc2nccs2)c1,75,89,100,75,171*,227*,141,101,132,95,0.61,
Oc1ccc(F)c2cccnc12,108,98,103,100,100,.,.,.,.,.,.,
O=C(CNC(=O)c1ccccc1)OCC(=O)c1ccc(Cl)s1,91,96,109,83,190*,101,103,99,100,99,.,
O=C(Nc1cccc(N=Cc2cc(Br)cc(Br)c2O)c1)c1ccco1,85,71,96,86,190*,146,128,71,117,99,.,
O=C(/C=C/c1cccc([N+](=O)[O-])c1)c1ccc([N+](=O)[O-])o1,75,71,83,68,243*,182*,138,94,126,87,1.4,
CCc1sc(C(=O)Nc2nc(-c3ccccn3)cs2)cc1C,118,84,108,88,191*,212*,155*,106,114,103,1.4,
COc1ccc(-c2nnc(NC(=O)c3ccc([N+](=O)[O-])o3)o2)c(OC)c1,95,97,103,93,117,.,.,.,.,.,.,
COCCNc1nc(C)cc(-c2cc(C(=O)NCc3ccccc3)on2)n1,118,70,356*,120,230*,101,102,99,101,98,.,
CC(=O)NC(CC(=O)N(Cc1ccccc1)c1cccc(C)c1)c1ccccc1 (configuration not stated),.,107,103,91,80,.,.,.,.,.,.,
COc1ccc([C@H]2CC(=O)C=C(c3ccc4ncccc4c3)C2)cc1,84,95,91,71,123,.,.,.,.,.,.,
O=C(Cc1ccc(Cl)cc1)NNC(=S)NC(=O)c1cccs1,108,109,104,113,199*,.,.,.,.,.,1.1,
CCOc1cc(/C=C2\C(=O)ON=C2c2ccccc2)cc(Br)c1O,119,88,88,83,135,.,.,.,.,.,.,
O=C(c1cccc(Cl)c1)N1CCC(N2CCC(C(=O)N3CCOCC3)CC2)CC1,102,103,96,100,93,.,.,.,.,.,.,
OC(COc1ccccc1)CN1CCCCCC1 (configuration not stated),93,96,95,101,97,.,.,.,.,.,.,
Cc1ccc(C2=NOC(=O)/C2=C\c2ccccc2)cc1,101,96,93,96,142,.,.,.,.,.,.,
N#C/C(=C\c1c(N2CCCCCC2)nc2ccccn2c1=O)C(N)=O,109,102,104,100,95,.,.,.,.,.,.,
O=C(N/N=C/c1c(F)cccc1Cl)C1CC1,95,100,108,98,102,.,.,.,.,.,.,
COc1ccc(C2(c3ccc(OC)cc3)NC(=O)N(CC(=O)Nc3ccccc3C(F)(F)F)C2=O)cc1,92,103,102,97,94,.,.,.,.,.,.,
Oc1oc(-c2ccccc2)nc1C=Nc1ccccc1,97,101,115,95,120,.,.,.,.,.,.,
O=[N+]([O-])c1ccc(O)c(/C=N/Nc2ccccn2)c1,133,66,122,92,237*,284*,180*,90,131,97,2.3,
CCC(C)N(C(=O)CSc1nnc(COc2ccccc2F)n1N)C1CCS(=O)(=O)C1 (configuration not stated),102,97,102,105,102,.,.,.,.,.,.,
Cc1ccc(C(=O)Oc2oc(-c3ccco3)nc2C=Nc2ccc(Cl)cc2)cc1,93,100,96,75,223*,.,.,.,.,.,0.2,
Cc1ccc(/C=N/NC(=O)CSc2nc3ccccc3[nH]2)o1,99,102,99,97,96,.,.,.,.,.,.,
CC1(C)Cc2c(sc(NC(=O)c3ccc4c(c3)OCCO4)c2C(N)=O)C(C)(C)N1,153*,96,117,107,95,97,101,99,108,99,.,

# Compound activity (PubChem)
